IDE exosite inh: displaces the probe from the exo-site of human IDE | purified IDE, FL-6b probe fluorescence polarization; active compounds read low | z-score at 20 µM | 17,000 compounds, 6.3% hits | P14735;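 active means z-score of -3 or lower, meaning strong loss of probe binding signal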;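 further: His-tagged human IDE residues 42-1019 made in E. coli with 30 nM FL-6b probe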
Numbers without * were called inactive. Many of the other results were omitted from the sample, so hits are more common in it than they were.

SMILES	IDE exosite inh
COCC#Cc1ccc([C@H]2[C@H](CO)N3CCCCN(C(=O)COC)C[C@@H]23)cc1	3.5
CCC(=O)N1CCCCN2[C@@H](CO)[C@@H](c3ccc(C#CCOC)cc3)[C@@H]2C1	2.5
COc1ccc2c3c(n(C)c2c1)[C@H](CO)N(Cc1ccccc1Cl)CC31CCN(C(=O)CC2CC2)CC1	-4.1*
C[C@H](CO)N1C[C@H](C)[C@H](CN(C)C(=O)Nc2ccc(-c3ccccc3)cc2)OCc2ccccc2-c2ccccc2C1=O	-1.7
COc1ccc(C#Cc2ccc([C@@H]3[C@@H](CO)N4C(=O)CN(C(C)=O)C[C@@H]34)cc2)cc1	3.9
Cc1cccc(-c2ccc([C@H]3[C@H]4CN(S(=O)(=O)c5cn(C)cn5)CCCCN4[C@H]3CO)cc2)c1	1.4
CO[C@@H]1CN(C)C(=O)c2ccc(NC(=O)Nc3ccccc3F)cc2OC[C@H](C)N(CC2CC2)C[C@@H]1C	-0.55
COc1ccc(CN2C[C@H](O)COC[C@H]3O[C@H](CC(=O)N(C)C)CC[C@@H]32)cc1	-1.5
COc1ccc(C#Cc2ccc([C@H]3[C@H](CO)N4CCCCN(S(=O)(=O)c5ccccc5)C[C@@H]34)cc2)cc1	4.7
COCC(=O)N1CCCCN2[C@H](CO)[C@H](c3ccc(-c4ccc(C)cc4)cc3)[C@@H]2C1	1.9
CN(C[C@H]1[C@@H](c2ccccc2)[C@@H](CO)N1C(=O)C1CC1)C(=O)c1ccccn1	1.4
CCC(=O)N1CCCCN2[C@H](CO)[C@@H](c3ccc(C#Cc4cccnc4)cc3)[C@H]2C1	-2.4
COc1ccc(NC(=O)N2CC(=O)N3[C@H](C2)[C@@H](c2ccc(-c4ccccc4)cc2)[C@@H]3CO)cc1	2.7
COc1ccc2c3c(n(C)c2c1)[C@H](CO)N(CC1CC1)CC31CN(C(=O)c2ccc3c(c2)OCO3)C1	0.53
O=C(c1cccnc1)N1CC(=O)N2[C@@H](CO)[C@H](c3ccc(-c4cccnc4)cc3)[C@@H]2C1	-0.79
COC(=O)C[C@H]1C[C@@H]2c3cc(N)ccc3O[C@@H]2[C@H](CO)O1	-0.33
C[C@@H]1CN([C@@H](C)CO)C(=O)c2ccccc2-c2ccccc2CO[C@@H]1CN(C)Cc1ccc(Oc2ccccc2)cc1	-0.096
O=C(C1CCCCC1)N1CC(=O)N2[C@H](C1)[C@H](c1ccc(-c3ccccc3F)cc1)[C@@H]2CO	-0.71
O=C(Nc1cccc(F)c1)N1CCCCN2[C@H](CO)[C@H](c3ccc(C#Cc4ccccc4)cc3)[C@H]2C1	-1
N#Cc1ccc(-c2ccc([C@H]3[C@@H](CO)N4CCCCN(S(=O)(=O)c5ccccc5)C[C@@H]34)cc2)cc1	3.5
COc1ccc(C#Cc2ccc([C@H]3[C@H](CO)N4CCCCN(C(=O)Nc5ccccc5F)C[C@@H]34)cc2)cc1	2.3
COc1ccc(-c2ccc([C@@H]3[C@@H](CO)N4CCCCN(C(=O)NC(C)C)C[C@@H]34)cc2)cc1	-4.1*
COc1cccc(-c2ccc([C@@H]3[C@@H](C#N)N(C(=O)Cc4ccccc4)[C@H]3CO)cc2)c1	3
COc1cccc(-c2ccc([C@@H]3[C@@H](C#N)N(C(=O)Cc4ccccc4)[C@@H]3CO)cc2)c1	-5.3*
O=C(c1ccc(F)cc1)N1CC(=O)N2[C@@H](CO)[C@H](c3ccc(C#CC4CCCCC4)cc3)[C@@H]2C1	2.9
SMILES	IDE exosite inh
Cc1ccccc1-c1ccc([C@@H]2[C@H](CO)N3CCCCN(C(=O)c4cccnc4)C[C@@H]23)cc1	-8.4*
OC[C@@H]1[C@H](c2ccc(/C=C/c3ccccc3)cc2)[C@@H]2CN(Cc3ccncc3)CCCCN12	-8.5*
COc1ccccc1-c1ccc([C@@H]2[C@@H](C#N)N(C(=O)c3cccnc3)[C@@H]2CO)cc1	-34*
COc1ccc(-c2ccc([C@@H]3[C@H](CO)N4CCCCN(C(=O)c5ccc(F)cc5)C[C@@H]34)cc2)cc1	0.56
N#C[C@H]1[C@@H](c2ccccc2C2=CCCC2)[C@H](CO)N1C(=O)Cc1ccncc1	1
COc1ccc2c3c(n(C)c2c1)[C@H](CO)N(C)CC31CCN(C(=O)c2cccnc2)CC1	-0.19
COc1ccccc1NC(=O)N1C[C@@H]2[C@H](c3ccccc31)[C@H](CO)N2C(=O)C1CCCC1	2.9
CC(=O)N1CCCCN2[C@H](CO)[C@H](c3ccc(-c4ccccc4)cc3)[C@H]2C1	-1.5
C[C@@H]1CCCCO[C@@H](CN(C)C(=O)NC2CCCCC2)[C@H](C)CN([C@H](C)CO)C(=O)c2cc(N(C)C)ccc2O1	0.55
C/C=C/c1ccc([C@H]2[C@@H](CO)N(C(C)=O)C23CN(C(=O)NC2CCCCC2)C3)cc1	0.49
N#C[C@H]1[C@@H](c2ccccc2)[C@H](CO)N1C(=O)Cc1ccccc1	1.8
Cc1cccc(-c2ccc([C@@H]3[C@@H](CO)N4C(=O)CN(C(=O)c5ccccc5)C[C@@H]34)cc2)c1	-5.2*
COCC#Cc1ccc([C@H]2[C@H]3CN(S(=O)(=O)c4ccccc4C)CCCCN3[C@H]2CO)cc1	5.4
COc1cccc(C#Cc2ccc([C@H]3[C@H]4CN(C(=O)C5CC5)CC(=O)N4[C@H]3CO)cc2)c1	-7.3*
COc1ccccc1-c1ccccc1[C@@H]1[C@@H](CO)N(C(=O)CN(C)C)[C@H]1C#N	0.12
COc1cccc(C#Cc2ccc([C@H]3[C@H]4CN(C(=O)Cc5cccnc5)CC(=O)N4[C@H]3CO)cc2)c1	-4.1*
O=C(c1ccc2c(c1)OCO2)N1CC(=O)N2[C@H](CO)[C@H](c3ccc(C#CC4CCCC4)cc3)[C@H]2C1	0.25
c1cncc(-c2ccc(C3[C@H]4CNC[C@@H]3N4Cc3ccc4c(c3)OCO4)cc2)c1 (stereo partly drawn)	3.9
COc1cccc(-c2ccc([C@H]3[C@@H](CO)N4CCCCN(CC5CC5)C[C@H]34)cc2)c1	-5.1*
COc1ccc(C#Cc2ccc([C@@H]3[C@H]4CN(C(=O)Nc5ccccc5F)CC(=O)N4[C@H]3CO)cc2)cc1	2
COc1ccccc1-c1ccc([C@@H]2[C@@H](C#N)N(C(=O)C3CCC3)[C@H]2CO)cc1	-5.2*
O=C(Nc1ccc(F)cc1)N1CC(=O)N2[C@H](C1)[C@@H](c1ccc(-c3cccc(F)c3)cc1)[C@@H]2CO	-1.8
CCCC#Cc1ccc([C@H]2[C@H](CO)N3C(=O)CN(C(=O)NCCC)C[C@@H]23)cc1	-0.63
COCC#Cc1ccc([C@H]2[C@H]3CN(C(=O)c4ccncc4)CC(=O)N3[C@H]2CO)cc1	-0.81
CC[C@H]1C/C=C\C[C@H](C(C)C)NC(=O)CCC(=O)N1	-0.16
SMILES	IDE exosite inh
COc1ccc(C#Cc2ccc([C@H]3[C@H](CO)N4C(=O)CN(C(=O)c5ccncc5)C[C@@H]34)cc2)cc1	1.4
C/C=C/c1ccc([C@H]2[C@H](CO)N3C(=O)CN(C(=O)c4ccncc4)C[C@@H]23)cc1	0.78
O=C(c1ccccc1F)N1C[C@@H]2[C@H](c3ccccc31)[C@@H](CO)N2Cc1ccc2c(c1)OCO2	1.4
COCC(=O)N1CCCCN2[C@H](C1)[C@H](c1ccc(-c3ccccc3)cc1)[C@@H]2CO	-0.42
O=C(Nc1ccccc1F)N1CCCCN2[C@H](CO)[C@H](c3ccc(C#Cc4cccnc4)cc3)[C@H]2C1	-6.9*
Cc1ccccc1-c1ccc([C@@H]2[C@@H](CO)N3CCCCN(C(=O)Nc4ccccc4)C[C@@H]23)cc1	1.2
Cc1ccc(-c2ccc([C@H]3[C@@H](CO)N4CCCCN(Cc5cncnc5)C[C@H]34)cc2)cc1	-0.17
